Only a selection was taken, and hits are over-represented in it overall.
RMI-FANCM inh = blocks RMI1/RMI2 complex binding to FANCM MM2 peptide | Fluorescence polarization, RMI core complex with F-MM2 peptide; stronger effect = lower value | FP signal (polarization) at 33 µM | 70,000 compounds, 0.58% hits; in the data active means FP signal below about 40
Of the large screens only hits and unclear results are named; the others gave an inactive call; ! = repeats disagree.

Cc1ccc(S(=O)(=O)Nc2ccc3c(c2)CN(C(=O)c2ccco2)CC3)cc1C	none
Cc1cc(=O)n2c(-c3cccc(NC(=O)C(C)C)c3)csc2n1	none
Cc1nc(Cl)c2c3c(sc2n1)CCCC3	none
NC[C@H]1O[C@H](OC2[C@@H](N)C[C@@H](N)[C@H](O)[C@H]2O[C@@H]2O[C@H](CO)[C@@H](O)[C@H]2O)[C@H](N)[C@@H](O)[C@@H]1O (some centres not stated)	none
O=C(CSc1nc2c(oc3ccccc32)c(=O)n1CC1CCCO1)Nc1cccc(Cl)c1 (configuration not stated)	none
O=C(Nc1ccc(F)c(Cl)c1)C(=O)Nc1cc2c3c(c1)CCN3C(=O)CC2	none
COc1ccc(C(CC(=O)NCc2ccccc2)Sc2n[nH]c(-c3ccc(F)cc3)n2)cc1 (configuration not stated)	none
CC(C)CCNC(=O)CSc1ncc(S(=O)(=O)c2ccc(Cl)s2)c(N)n1	none
Cc1nc(-n2nc(-c3ccco3)cc2NC(=O)CSCc2ccccc2)[nH]c(=O)c1C	RMI-FANCM inh 35
Cc1ccnc(NC(=O)NCCCSc2nnc(-c3ccccc3)o2)n1	none
O=C(NCc1ccc2[nH]c3c(c2c1)CCCC3)c1cccs1	none
Cc1cc(NC(=O)CN2CC3CC(C2)c2cccc(=O)n2C3)nc2c1c(=O)oc1ccccc12 (configuration not stated)	RMI-FANCM inh 31!
CC(C)CCN1C(=O)CCc2cc(NS(=O)(=O)c3ccccc3Br)ccc21	none
CNC(=O)Cc1csc(Nc2ccc(OC(F)(F)F)cc2)n1	none
COC(=O)Cn1c(=O)c2c(OC)c(C)cnc2n(C)c1=O	none
CCOC(=O)N1CCN(C(=O)CSc2nc3c(c(=O)n2-c2ccc(OCC)cc2)SCC3)CC1	none
COc1ccc(NC(=O)CC(C(=O)O)N2CCCCC2)cc1Cl (configuration not stated)	none
CNC(=O)c1ccsc1NC(=O)Cc1ccc(SC)cc1	none
CCC(=O)Nc1nnc(-c2ccc(F)cc2)o1	none
Cc1nc2sc3c(c2c(=O)o1)CCCC3	none
O=C(NCc1ccc2[nH]c3c(c2c1)CCCC3)c1ccc(C(F)(F)F)cc1	none
Cc1nn(-c2ccccc2)c(N2CCCCC2)c1/C=N\Nc1ccc(C(F)(F)F)cn1	none
COCCN1CCC(CNC(=O)C(=O)NCc2ccc(F)cc2)CC1	none
Cc1cccc(S(=O)(=O)NCCC(=O)O)c1	none
Cc1oc2cc(OCc3c(F)c(F)c(F)c(F)c3F)ccc2c(=O)c1Oc1ccccc1	none
COC(=O)c1sc(SC)c(C#N)c1-c1ccco1	none
O=C(Cc1cccs1)NCc1ccc2[nH]c3c(c2c1)CCCC3	RMI-FANCM inh -1
CCOC(=O)c1scc(-c2ccc(C)cc2)c1S(=O)(=O)Nc1ccc(C)cc1C	none
COc1ccc(-c2nc(SC(CC(=O)NCCN3CCOCC3)c3ccc(OC)cc3)n[nH]2)cc1 (configuration not stated)	RMI-FANCM inh 22
Fc1ccc(-c2nc(=S)c3c([nH]2)Oc2ccc(Br)cc2C3)cc1	RMI-FANCM inh 26
CN1CCCc2cc(C(CNC(=O)c3ccco3)N3CCOCC3)ccc21 (configuration not stated)	none
O=C(CSc1nc2c([nH]c3ccccc32)c(=O)n1-c1ccc([N+](=O)[O-])cc1)N1CCc2ccccc21	none
Cc1cc(NC(=O)C(C)(C)Oc2ccc(Cl)cc2)nc2c1c(=O)oc1ccccc12	none
Fc1cccc2sc(Nc3nc4c(F)cccc4s3)nc12	none
CCc1nnc(NC(=O)CSc2nnc(Cn3c(=O)sc4ccccc43)n2C)s1	none
COc1ccc(-c2nc(SC(CC(=O)NCCc3ccccc3)c3cccs3)n[nH]2)cc1 (configuration not stated)	none
O=C(CSc1nc2c(c(=O)n1-c1ccc([N+](=O)[O-])cc1)SCC2)N1CCCc2ccccc21	RMI-FANCM inh 24
Cc1ccc(N=C2NC(=O)/C(=C/c3cccnc3)S2)cc1	none
O=C1NC(=S)/C(=C/c2cccnc2)S1	RMI-FANCM inh -19
Cc1nc(Sc2nc3ccccc3o2)c2c3c(sc2n1)CCCC3	RMI-FANCM inh 30
O=c1ccc(-c2ccco2)nn1CCCNS(=O)(=O)c1ccc(OC(F)(F)F)cc1	none
NC(=O)Cc1csc(Nc2cccc(C(F)(F)F)c2)n1	RMI-FANCM inh 29
CCC(CC)COC(=O)C(C#N)c1nc2ccccc2nc1N1CCCCC1 (configuration not stated)	none
O=C(NCCn1ncc2c(=O)n(Cc3ccccc3F)cnc21)c1ccc(C(F)(F)F)cc1	none
COc1cccc(-n2c(=S)sc3c(=O)[nH]c(SCC(=O)NC4CCCC4)nc32)c1	none
N#CC1=C(N)OC(c2ccco2)=C(C#N)C1c1ccco1 (configuration not stated)	none
O=C(NCCn1ncc2c(N3CCN(Cc4ccccc4)CC3)ncnc21)c1cnccn1	none
O=C(Nc1nc(-c2cc3ccccc3oc2=O)cs1)c1cccc(Cl)c1	none
C[Si](C)(C)C(Br)([Si](C)(C)C)[Si](C)(C)C	none
Cc1nc(-n2nc(-c3ccco3)cc2NC(=O)c2ccco2)[nH]c(=O)c1C	none
CCN1CCN(c2nc3ccccc3nc2C(C#N)S(=O)(=O)c2cccs2)CC1 (configuration not stated)	none
COc1cccc2sc(Nc3nc4c(F)cc(F)cc4s3)nc12	RMI-FANCM inh 28
Cc1ccc(C)c(S(=O)(=O)C(C#N)c2nc3ccccc3nc2N2CCCC2)c1 (configuration not stated)	RMI-FANCM inh 5
O=C(NCc1ccc2c(c1)OCO2)C(=O)NCC1CCN(Cc2cccs2)CC1	none
COc1ccc(-c2noc(-c3cc(-c4cc(C)ccc4C)n[nH]3)n2)cc1	none
Cc1ccc(OCC(=O)Nc2cc(-c3ccco3)nn2-c2nc(C)c(C)c(=O)[nH]2)cc1	none
O=C(CNS(=O)(=O)c1ccccc1Cl)N1CCOC(c2ccccc2)C1 (configuration not stated)	none
O=C(Cc1csc(SCc2ccc(Cl)cc2)n1)NCc1ccccn1	none
NC(=O)c1ccccc1NC(=O)Cc1csc(Nc2cccc(C(F)(F)F)c2)n1	none
CC(/C=C1\SC(=O)NC1=S)=C\c1ccccc1	none
O=C(O)Cc1csc(Nc2cccc(C(F)(F)F)c2)n1	none
N#Cc1c(N)c(C#N)c2c(c1-c1ccco1)Cc1ccccc1-2	RMI-FANCM inh 12
NC[C@@H]1O[C@H](O[C@@H]2[C@@H](CO)OC(O[C@@H]3[C@@H](O)[C@H](N)C[C@H](N)[C@H]3O[C@H]3O[C@H](CO)[C@@H](O)[C@H](O)[C@H]3N)[C@@H]2O)[C@H](N)[C@@H](O)[C@@H]1O (some centres not stated)	none
COc1cccc2sc(Nc3nc(C(C)(C)C)cs3)nc12	none
Fc1ccccc1-c1nnc(SCc2cccc(C(F)(F)F)c2)o1	none
OC(CN1CCN(c2ccc(F)cc2)CC1)C(F)(F)F (configuration not stated)	none
Fc1ccc(-n2nnnc2CCl)cc1	none
Fc1ccc(-c2noc(-c3ccc4c(c3)CCO4)n2)cc1	none
CC1CCc2c(sc3nc(SCC(N)=O)nc(NCc4ccccc4)c23)C1 (configuration not stated)	none
Cc1cc(O)c2c(c1)Cc1cccc(O)c1C2=O	RMI-FANCM inh -15
CC(C)(C)c1ccc(C(=O)NCC(=O)N/N=C\c2c[nH]c3ccccc23)cc1	none
CC1CCN(C(=O)CSc2nc(-c3ccccc3)nc3c2c(=O)n(C)c(=O)n3C)CC1	none
NC[C@@H]1O[C@H](O[C@H]2[C@@H](O)[C@H](O[C@@H]3[C@@H](O)[C@H](N)C[C@H](N)[C@H]3OC3O[C@H](CO)[C@@H](O)[C@H](O)[C@H]3N)O[C@@H]2CO)[C@H](N)[C@@H](O)[C@@H]1O (some centres not stated)	RMI-FANCM inh 4

Assay outcomes as filed in PubChem.
